Measurements reported in the supplement of paper PMC8047044.
Structures can show the parent of a compound that is named as a salt.

Legend:
Neuro-2a [1] = test: neurite formation score, plate-normalized to DMSO control mean 5.04 (score (0-8 scale)); higher = more or longer neurites; details: 1 µM
Method: (§1)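 Neuro-2a mouse neuroblastoma cells in PLL-coated 96-well plates were pre-treated for 1 h in DMEM(+) with each kinase inhibitor at 1 µM, then switched to serum-free DMEM(-) with inhibitor to induce neurite outgrowth and fixed about 2-3 h later. Three blinded observers scored neurite formation from 0 (no neurites) to 8 (long neurites on almost all cells).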

Neuro-2a [2] = test: as above; details: 0.1 µM
Method: as §1, with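 “at 0.1” for “at 1”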

Molecule `Cn1cc(C2=C(c3ccc(Cl)cc3Cl)C(=O)NC2=O)c2ccccc21` has a neurite formation score (Neuro-2a [1]) of 4.14 and a neurite formation score (Neuro-2a [2]) of 4.76.
`O=C(Nc1cccc(Cl)c1)Nc1ncc(CCNc2ncnc3ccsc23)s1` [SNS-314 Mesylate] was tested, and the neurite formation score (Neuro-2a [1]) was 4.69 and the neurite formation score (Neuro-2a [2]) was 4.58.
Molecule `Cc1ccc([N+](=O)[O-])cc1S(=O)(=O)N(C)/N=C/c1cnc2ccc(Br)cn12` has a neurite formation score (Neuro-2a [1]) of 4.54 and a neurite formation score (Neuro-2a [2]) of 3.08.
`COc1cc2c(Oc3ccc(NC(=O)C4(C(=O)Nc5ccc(F)cc5)CC4)cc3F)ccnc2cc1OCCCN1CCOCC1` was tested, and the neurite formation score (Neuro-2a [1]) was 3.24 and the neurite formation score (Neuro-2a [2]) was 3.38.
`NC(=O)c1cnc(N[C@@H]2CCCC[C@@H]2N)nc1Nc1cccc(-n2nccn2)c1` gave a neurite formation score (Neuro-2a [1]) of 4.36 and a neurite formation score (Neuro-2a [2]) of 4.92.
`O=C(Nc1ccc(OC(F)(F)F)cc1)c1sccc1NCc1ccnc2ccccc12` was tested, and the neurite formation score (Neuro-2a [1]) was 3.91 and the neurite formation score (Neuro-2a [2]) was 3.38.
For `CCN1CCN(Cc2ccc(-c3cc4c(N[C@H](C)c5ccccc5)ncnc4[nH]3)cc2)CC1`, the neurite formation score (Neuro-2a [1]) was 2.57 and the neurite formation score (Neuro-2a [2]) was 4.54.
Molecule `COC(=O)Nc1nc2cc(C(=O)c3cccs3)ccc2[nH]1` [Nocodazole] has a neurite formation score (Neuro-2a [1]) of 1.29 and a neurite formation score (Neuro-2a [2]) of 1.58.
`CCc1ccc(/C=C2/SC(=S)NC2=O)cc1` was tested, and the neurite formation score (Neuro-2a [1]) was 5.57 and the neurite formation score (Neuro-2a [2]) was 5.04.
In the case of `CCN(CC)CCNC(=O)c1c(C)[nH]c(/C=C2\C(=O)Nc3ccc(F)cc32)c1C` [Sunitinib malate], the neurite formation score (Neuro-2a [1]) is reported as 5.57 and the neurite formation score (Neuro-2a [2]) is reported as 5.21.
In the case of `CNC(=O)c1ccc(C)c(-n2c(C)cc(OCc3ccc(F)cc3F)c(Br)c2=O)c1`, the neurite formation score (Neuro-2a [1]) is reported as 3.57 and the neurite formation score (Neuro-2a [2]) is reported as 2.21.
Work on `c1cncc(CN2CCC(n3ncc4c(N5CCOCC5)nc(-c5ccc6[nH]ccc6c5)nc43)CC2)c1` yielded a neurite formation score (Neuro-2a [1]) of 1.54 and a neurite formation score (Neuro-2a [2]) of 0.751.
In the case of `C[C@@H]1CCNC(=O)c2cc3ccc(C(=O)Nc4nc5ccccc5n4CCCN(C)C)cc3n21`, the neurite formation score (Neuro-2a [1]) is reported as 5.29 and the neurite formation score (Neuro-2a [2]) is reported as 4.92.
With `COc1cc2ncnc(Nc3cccc(Cl)c3F)c2cc1OC(=O)N1CCN(C)C[C@H]1C` the neurite formation score (Neuro-2a [1]) was 4.54 and the neurite formation score (Neuro-2a [2]) was 4.75.
With `CC(C)N(CCC(=O)c1ccc2ccccc2c1)Cc1ccccc1` the neurite formation score (Neuro-2a [1]) was 5.02 and the neurite formation score (Neuro-2a [2]) was 4.92.
With `O=c1c(-c2ccc(O)cc2)coc2cc(O)cc(O)c12` [Genistein] the neurite formation score (Neuro-2a [1]) was 4.57 and the neurite formation score (Neuro-2a [2]) was 3.38.
With `N=C(N)NCCC(=O)O` [3-Guanidinopropionic Acid] the neurite formation score (Neuro-2a [1]) was 5.21 and the neurite formation score (Neuro-2a [2]) was 4.75.
Molecule `Cc1ccc(NC(=O)c2ccc(CN3CCN(C)CC3)cc2)cc1Nc1nccc(-c2cccnc2)n1` [Imatinib Mesylate (STI571)] has a neurite formation score (Neuro-2a [1]) of 4.91 and a neurite formation score (Neuro-2a [2]) of 4.71.
Molecule `Cc1cc(NC(=O)c2cccc(NC(=O)/C=C/CN(C)C)c2)ccc1Nc1nccc(-c2cccnc2)n1` has a neurite formation score (Neuro-2a [1]) of 5.36 and a neurite formation score (Neuro-2a [2]) of 4.58.
Work on `CC(C)(C)c1cnc(CSc2cnc(NC(=O)C3CCNCC3)s2)o1` yielded a neurite formation score (Neuro-2a [1]) of 4.57 and a neurite formation score (Neuro-2a [2]) of 4.38.
For `Cc1c(Cn2c(C)nc3c(C(=O)O)cc(N4CCOCC4)cc32)cccc1C(F)(F)F`, the neurite formation score (Neuro-2a [1]) was 4.88 and the neurite formation score (Neuro-2a [2]) was 4.08.
With `CC(C)n1nc(-c2cc3cc(O)ccc3[nH]2)c2c(N)ncnc21` the neurite formation score (Neuro-2a [1]) was 3.47 and the neurite formation score (Neuro-2a [2]) was 4.76.
For `CC(C)Nc1cc(-c2c[nH]c(C(=O)N[C@H](CO)c3cccc(Cl)c3)c2)c(Cl)cn1`, the neurite formation score (Neuro-2a [1]) was 3.47 and the neurite formation score (Neuro-2a [2]) was 4.76.
`CN1CCN(c2cccc(Nc3nc4c(-c5ccc(S(C)(=O)=O)cc5)cccn4n3)c2)CC1` showed a neurite formation score (Neuro-2a [1]) of 4.69 and a neurite formation score (Neuro-2a [2]) of 4.25.
Molecule `CCOc1ccc(Nc2ccc(/C(=C3C=C/C(=[N+](/CC)Cc4cccc(S(=O)(=O)[O-])c4)C=C/3C)c3ccc(N(CC)Cc4cccc(S(=O)(=O)O)c4)cc3C)cc2)cc1` [Brilliant Blue G] has a neurite formation score (Neuro-2a [1]) of 5.21 and a neurite formation score (Neuro-2a [2]) of 2.08.
`COc1cc2nccc(Oc3ccc(NC(=O)C4(C(=O)Nc5ccc(F)cc5)CC4)cc3)c2cc1OC` [Cabozantinib malate (XL184)] showed a neurite formation score (Neuro-2a [1]) of 2.29 and a neurite formation score (Neuro-2a [2]) of 4.92.
For `COc1cc2ncc(-c3ccccc3)nc2cc1OC` [Tyrphostin AG 1296], the neurite formation score (Neuro-2a [1]) was 5.24 and the neurite formation score (Neuro-2a [2]) was 5.04.
In the case of `COc1cc(N2CCC(N(C)C)CC2)ccc1Nc1ncc(Cl)c(Nc2ccccc2P(C)(C)=O)n1`, the neurite formation score (Neuro-2a [1]) is reported as 4.57 and the neurite formation score (Neuro-2a [2]) is reported as 4.38.
Molecule `CCOc1ccn(-c2ccc(F)cc2)c(=O)c1C(=O)Nc1ccc(Oc2ccnc(N)c2Cl)c(F)c1` has a neurite formation score (Neuro-2a [1]) of 5.24 and a neurite formation score (Neuro-2a [2]) of 4.21.
`Cn1cc(C2=C(c3cn(CCCSC(=N)N)c4ccccc34)C(=O)NC2=O)c2ccccc21` [Ro 31-8220 Mesylate] gave a neurite formation score (Neuro-2a [1]) of 4.54 and a neurite formation score (Neuro-2a [2]) of 3.08.
For `CC(C)Oc1ccc(-c2cnc3c(-c4ccnc5ccccc45)cnn3c2)cc1`, the neurite formation score (Neuro-2a [1]) was 4.88 and the neurite formation score (Neuro-2a [2]) was 4.08.
`O=C(/C=C/c1ccc2ccccc2n1)c1ccncc1` was tested, and the neurite formation score (Neuro-2a [1]) was 5.21 and the neurite formation score (Neuro-2a [2]) was 3.08.
`COc1cc2c(c(OC)c1OC)-c1c(cc3c(c1OC)OCO3)CC(C)C(C)C2` (stereo not drawn) [Schizandrin B] gave a neurite formation score (Neuro-2a [1]) of 4.88 and a neurite formation score (Neuro-2a [2]) of 5.08.
With `CS(=O)(=O)c1ccc(-c2cnc(N)c(C(=O)Nc3ccccc3)n2)cc1` the neurite formation score (Neuro-2a [1]) was 4.24 and the neurite formation score (Neuro-2a [2]) was 3.04.
In the case of `O=C(NCCO)c1cccc(-c2cc(Nc3ccc(OC(F)(F)F)cc3)ncn2)c1`, the neurite formation score (Neuro-2a [1]) is reported as 5.63 and the neurite formation score (Neuro-2a [2]) is reported as 4.92.
With `NC1(c2ccc(-c3nc4ccn5c(=O)[nH]nc5c4cc3-c3ccccc3)cc2)CCC1` [MK-2206 dihydrochloride] the neurite formation score (Neuro-2a [1]) was 4.24 and the neurite formation score (Neuro-2a [2]) was 4.71.
`Cc1ccc(NC(=O)c2ccc(CN3CCN(C)CC3)cc2)cc1Nc1nccc(-c2cccnc2)n1` [Imatinib (STI571)] showed a neurite formation score (Neuro-2a [1]) of 4.54 and a neurite formation score (Neuro-2a [2]) of 1.42.
For `Cc1ccc(Nc2nccc(N(C)c3ccc4c(C)n(C)nc4c3)n2)cc1S(N)(=O)=O`, the neurite formation score (Neuro-2a [1]) was 3.91 and the neurite formation score (Neuro-2a [2]) was 3.71.
Molecule `CNC(=O)c1cccc(-c2ccc3c(N4CCOC[C@@H]4C)nc(N4CCOC[C@@H]4C)nc3n2)c1` has a neurite formation score (Neuro-2a [1]) of 4.29 and a neurite formation score (Neuro-2a [2]) of 4.58.
Work on `Cc1ccc2c(Nc3ccc(Cl)cc3)nccc2c1Nc1ncccc1-c1ncnc2nc[nH]c12` [B-Raf inhibitor 1] yielded a neurite formation score (Neuro-2a [1]) of 2.47 and a neurite formation score (Neuro-2a [2]) of 4.76.
Molecule `Cc1ccc(-c2nn(C(C)(C)C)c3ncnc(N)c23)cc1` has a neurite formation score (Neuro-2a [1]) of 2.9 and a neurite formation score (Neuro-2a [2]) of 3.54.
`C=CC(=O)Nc1cccc(Sc2nc(Nc3ccc(N4CCN(C)CC4)cc3)ncc2Cl)c1` gave a neurite formation score (Neuro-2a [1]) of 4.91 and a neurite formation score (Neuro-2a [2]) of 4.71.
Work on `CC(C)(C)c1nc2c3cc[nH]c(=O)c3c3cc(F)ccc3c2[nH]1` [Pyridone 6] yielded a neurite formation score (Neuro-2a [1]) of 3.69 and a neurite formation score (Neuro-2a [2]) of 5.25.
`CS(=O)(=O)c1cccc(CNc2nc(Nc3ccc4c(c3)CCC(=O)N4)ncc2C(F)(F)F)c1` gave a neurite formation score (Neuro-2a [1]) of 3.47 and a neurite formation score (Neuro-2a [2]) of 5.09.
